The nature of assay [1]: qHTS RealTime-Glo MT Cell Viability Assay in HepG2 cells - 40 hour (AID 1224870). Further: nearly all actives have a fitted effect of over 50% in size. Put shortly:
(§1)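 HepG2 cells (600/well) mixed with RealTime-Glo MT reagent, settled 5 h at 37 C/5% CO2 before compound addition. Nonlytic NanoLuc luminescence from viable-cell prosubstrate reduction read repeatedly during 40 h treatment at 37 C.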
A general note: In qHTS, concentration-response curves come from the screen itself.

Assay [2] in a line: qHTS RealTime-Glo MT Cell Viability Assay in HEK293 cells - 16 hour (AID 1224872). Further: nearly all actives have a fitted effect of over 50% in size. Further: potency means the concentration at half of the fitted maximal effect. Put shortly:
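HEK293 cells were seeded at 600 cells/well together with NanoLuc luciferase and cell-permeant prosubstrate, preincubated 5 h at 37 C/5% CO2, then given compound in DMSO by pintool. Luminescence from viable-cell prosubstrate reduction was read repeatedly over 40 h.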

The nature of assay [3]: qHTS RealTime-Glo MT Cell Viability Assay in HepG2 cells - 8 hour (AID 1224873). Further: nearly all actives have a fitted effect of over 55% in size. In outline: as §1
A short description of assay [4]: qHTS RealTime-Glo MT Cell Viability Assay in HEK293 cells - 40 hour (AID 1224874). Further: nearly all actives have a fitted effect of over 50% in size. Further: potency means the concentration at half of the fitted maximal effect. Conditions: RealTime-Glo luminescence; max response: active compounds read low. Put shortly: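 600 cells/well were plated with the nonlytic NanoLuc/prosubstrate reagent, pre-incubated 5 h, then given 23 nL of compound in DMSO. Incubation at 37 C for 40 h, with luminescence from viable-cell-reduced substrate read repeatedly from 0 h.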

A short description of assay [5]: A CellTox Green Cytotoxicity Assay to monitor cytotoxicity in HEK293 cells - 24 hour (AID 1224875). Further: series mostly up to about 77 µM; nearly all actives have a fitted effect of over 45% in size. In outline: (§2)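 HEK293 cells, 600/well, were preincubated 5 hours and then exposed to compounds at 37 C for up to 40 hours. A cell-impermeant cyanine dye staining dead-cell DNA was read by fluorescence at 0, 8, 16, 24, 32 and 40 h time points.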
The nature of assay [6]: A CellTox Green Cytotoxicity Assay to monitor cytotoxicity in HepG2 cells - 16 hour (AID 1224876). Further: nearly all actives have a fitted effect of over 45% in size. In outline: (§3)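 HepG2 cells, 600/well, preincubated 5 h with CellTox Green dye, then exposed to Tox21 compounds in DMSO at 37 C for up to 40 h. Dead-cell DNA fluorescence read at the indicated time point.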
A short description of assay [7]: qHTS RealTime-Glo MT Cell Viability Assay in HepG2 cells - 32 hour (AID 1224877). Further: nearly all actives have a fitted effect of over 55% in size. Put shortly: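 HepG2 cells were seeded at 600 cells/well together with NanoLuc luciferase and a cell-permeant prosubstrate, preincubated 5 h at 37 C/5% CO2, then pin-dosed with compounds in DMSO. Nonlytic luminescence from viable cells was read at each time point.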
The nature of assay [8]: A CellTox Green Cytotoxicity Assay to monitor cytotoxicity in HepG2 cells - 24 hour (AID 1224878). Further: nearly all actives have a fitted effect of over 45% in size. Put shortly: as §3
Assay [9] is described as follows: A CellTox Green Cytotoxicity Assay to monitor cytotoxicity in HepG2 cells - 40 hour (AID 1224879). Further: nearly all actives have a fitted effect of over 40% in size. Put shortly:
as §3

Assay [10] is described as follows: A CellTox Green Cytotoxicity Assay to monitor cytotoxicity in HEK293 cells - 40 hour (AID 1224871). Further: nearly all actives have a fitted effect of over 45% in size. Put shortly: as §2

Here are results for 28 compounds from PubChem BioAssay (Tox21).

Molecules are shown by their SMILES. Records with an inconclusive call do not appear. Values without a mark were called inactive. The source made the active and inactive calls. The call rests on the fitted dose curve; in most records, active means well fitted curve in the direction sought with a large enough effect in the repeat runs; inconclusive means weak or mixed curves; inactive means no such curve, though single readings can be large; an effect the other way counts as inactive or inconclusive.
On the % scale 0 is the no-effect control and ±100 the full control effect.

With `CO[C@@H]1[C@@H](OC(N)=O)[C@@H](O)[C@H](Oc2ccc3c(O)c(NC(=O)c4ccc(O)c(CC=C(C)C)c4)c(=O)oc3c2C)OC1(C)C`, the compound was classed as inactive in assay [1], in assay [3], in assay [5], in assay [6], in assay [7] and in assay [8]. Also, the Potency result in [2] and in assay [9] was “inactive” throughout. In assay [4], the max response is 7.28%.

On to `CC1COc2ccccc2N1` (configuration not stated), for which the compound was called inactive in [1], in [3], in assay [5], in [6], in assay [7] and in assay [8]. The Potency result in assay [2] and in assay [9] was “inactive” in each case.

For `C=CC(OCC)OCC`, the compound was called inactive in [1], in [3], in [5], in assay [7] and in assay [8]. For the same compound, the Potency result in [2] and in assay [9] was “inactive” in each case. The max response in [4] is 8.05%.

In the case of `C=Cc1ccccn1`, the Potency result in [10], in [2] and in assay [9] was “inactive” each time. The result in assay [3], in [5], in [6], in [7] and in [8] was inactive. The max response in assay [4] was -0.127%.

In the case of `N[C@@H](CCC(=O)Nc1ccc([N+](=O)[O-])cc1)C(=O)O`, the result in assay [1], in [3], in assay [5], in assay [6], in [7] and in assay [8] was inactive. Moreover, the Potency entry in assay [2] and in assay [9] was “inactive” each time. Besides, the max response in assay [4] was -16.1%.

For `CCCCNc1ccc(C(=O)OCCN(C)C)cc1`, the compound was classed as inactive in assay [1], in assay [3], in assay [5], in assay [6], in [7] and in assay [8]. In addition, in assay [4], the max response is -3.43%. Also, in [9], the Potency entry is “inactive”.

On to `O=C(OCC(O)CO)c1ccccc1Nc1ccnc2c(C(F)(F)F)cccc12` (configuration not stated), for which the result in assay [1], in assay [3], in assay [5] and in assay [7] was inactive. In addition, the results for the Potency in assay [2] and in assay [4] were 5.35 µM (active) and 3.79 µM (active), respectively. Further, the Potency entry in assay [9] is “inactive”.

As to `Nc1cccc(O)c1`, the call in [1], in assay [3], in assay [5] and in assay [7] was inactive. Also, the Potency result in [2] and in assay [9] was “inactive” each time. Besides, the max response in assay [4] is 3.53%.

Turning to `ClCCCl`, the compound was called inactive in [1], in [3], in assay [5], in assay [7] and in assay [8]. Besides, the max response in [4] is -0.252%. Besides, the Potency entry in [9] was “inactive”.

Regarding `CCCCCCCCCCl`, the compound was classed as inactive in assay [1], in assay [3], in [5], in [6], in [7] and in [8]. The max response in assay [4] is -0.474%. In assay [9], the Potency result was “inactive”.

Consider `O=S(=O)(O)c1ccc2cc(O)c(S(=O)(=O)O)cc2c1`, for which the compound was called inactive in assay [1], in [3], in [5], in assay [6], in assay [7] and in [8]. The Potency entry in assay [2] and in assay [9] was “inactive” throughout. Also, the max response in assay [4] was -1.21%.

As for `CCN(C)C(=O)Oc1cccc([C@H](C)N(C)C)c1`, the compound was classed as inactive in assay [1], in [3], in [5], in assay [6], in assay [7] and in assay [8]. Besides, the Potency result in assay [2] and in assay [9] was “inactive” throughout. For the same compound, the max response in [4] was 1.94%.

`CCC(CC)CO`: the result in [1], in assay [3], in assay [5], in [6], in assay [7] and in [8] was inactive. The max response in assay [4] was 3.01%. In addition, the Potency entry in assay [9] was “inactive”.

For `Cc1cccc(C)c1OCC(C)N` (configuration not stated), the compound was classed as inactive in assay [1], in [3], in [5], in assay [6], in assay [7] and in [8]. Moreover, the max response in assay [4] is 2.76%. In addition, the Potency result in assay [9] is “inactive”.

Turning to `CC(S)C(=O)NCC(=O)O` (configuration not stated), the outcome in assay [1], in [3], in assay [6], in assay [7] and in assay [8] was inactive. For the same compound, the max response in assay [4] was 11.2%. The Potency result in assay [9] is “inactive”.

For the compound `Brc1ccc(-c2ccccc2)cc1`, the call in [1], in assay [3], in [5], in [6], in [7] and in [8] was inactive. Moreover, the Potency result in assay [2] and in [9] was “inactive” each time. Moreover, the max response in assay [4] is 1.08%.

For the compound `Nc1ccc2cc(S(=O)(=O)O)cc(O)c2c1`, the compound was called inactive in [1], in assay [3], in [5], in assay [6], in assay [7] and in [8]. Moreover, the Potency result in [2] and in assay [9] was “inactive” each time. For the same compound, in [4], the max response is 0.478%.

As to `COC(=O)[C@@H]1[C@H]2C[C@H]3c4[nH]c5ccccc5c4CCN3C[C@@H]2CC[C@@H]1O`, the Potency entry in assay [10], in [2] and in [9] was “inactive” throughout. The compound was classed as inactive in [3], in [5], in assay [6], in [7] and in [8]. In addition, in [4], the max response was -22.3%.

As for `Cc1ccc(C=O)cc1C`, the Potency result in [10], in assay [2] and in [9] was “inactive” in each case. Further, the compound was classed as inactive in [3], in [5], in assay [6], in assay [7] and in assay [8]. Besides, the max response in [4] is 2.17%.

For `FC(F)(F)c1ccccc1-n1ccnc1`, the Potency result in assay [10], in assay [2] and in assay [9] was “inactive” throughout. The call in assay [3], in [5], in assay [7] and in assay [8] was inactive. In addition, in assay [4], the max response was -3.14%.

For the compound `OCCN(CCO)c1cccc(Cl)c1`, the Potency result in assay [2] and in assay [9] was “inactive” throughout. The result in assay [3], in assay [5], in assay [6] and in [7] was inactive. Also, the max response in assay [4] was 0.212%.

As to `CC1(CO)CN(c2ccccc2)NC1=O` (configuration not stated), the Potency entry in [10] and in assay [9] was “inactive” in each case. In addition, the compound was classed as inactive in assay [3], in assay [5], in assay [6], in assay [7] and in [8]. For the same compound, the max response in assay [4] is -10.7%.

With `Nc1nnc(-c2cccc(Cl)c2Cl)c(N)n1`, the Potency result in [10] and in [9] was “inactive” throughout. Further, the compound was classed as inactive in assay [5], in [6] and in assay [8].

On to `Oc1ccccc1-c1nnco1`, for which the Potency result in assay [10], in assay [2] and in assay [9] was “inactive” each time. Besides, the outcome in [3], in assay [5], in [7] and in assay [8] was inactive. Also, the max response in assay [4] is 2.75%.

For the compound `Cc1cc(NC(=O)C2=C(O)c3ccccc3S(=O)(=O)N2C)no1`, the Potency result in [2] and in assay [9] was “inactive” in each case. Moreover, the result in [3], in assay [5], in assay [7] and in [8] was inactive. The max response in [4] is 4.93%.

Consider `COc1ccc(S(=O)(=O)N2c3ccc(Cl)cc3[C@@](O)(c3ccccc3Cl)[C@H]2C(=O)N2CCC[C@@H]2C(N)=O)cc1OC`, for which the Potency entry in [10] and in assay [9] was “inactive” in each case. Also, the call in [3], in assay [5], in assay [6], in assay [7] and in assay [8] was inactive.

For the compound `CC(C)C[C@H](NC(=O)CNC(=O)[C@H](Cc1ccc(O)cc1)NC(=O)[C@H](CO)NC(=O)[C@H](Cc1c[nH]c2ccccc12)NC(=O)[C@H](Cc1cnc[nH]1)NC(=O)[C@@H]1CCC(=O)N1)C(=O)N[C@@H](CCCN=C(N)N)C(=O)N1CCC[C@H]1C(=O)NCC(N)=O` (stereo in doubt), the Potency entry in assay [10], in [2] and in assay [9] was “inactive” throughout. For the same compound, the compound was classed as inactive in [3], in assay [5] and in [7]. In addition, the max response in assay [4] is 12.8%.

On to `Cc1ccc2ccc(Cl)cc2n1`, for which the Potency entry in [2] and in assay [9] was “inactive” each time. The compound was called inactive in assay [3], in [5], in assay [6], in assay [7] and in assay [8]. Also, in assay [4], the max response was 6.03%.
